HT1080 IDH1KD tx: toxicity to HT-1080 IDH1 knockdown cells (counter line); HT-1080 IDH1 knockdown viability, ATP luminescence, 48 h; Potency, µM (top dose mostly 46.1 µM), usual class: cytotoxic; 2% of 360,000 active; AID 686971
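Knockdown cells (IDH1KD HT-1080) received compounds 2 h after plating at 750 cells/well and were kept 48 h at 37 °C in 5% FBS RPMI. A CellTiter-Glo luminescence read gave % activity for curve fitting.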
KB-3-1 cytotox: KB-3-1 parental cell cytotoxicity; KB-3-1 viability, CellTiter-Glo ATP luminescence, 72 h; Potency, µM (top dose mostly 46.1 µM), actives largely listed as cytotoxic; 1.4% of 400,000 active; further: nearly all actives have a fitted effect of over 60% in size
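Viability of parental KB-3-1 cells, measured by CellTiter-Glo luminescence, followed a 72 h incubation at 37 °C with pinned compounds in phenol-red-free DMEM containing 10% FBS.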
HT1080-NT tox: kills 2HG-producing HT-1080-NT fibrosarcoma cells | HT-1080-NT fibrosarcoma viability, CellTiter-Glo ATP luminescence, 48 h | Potency, µM (series often up to 46.1 µM), actives largely listed as cytotoxic | 1.6% of 360,000 active;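 further: NT is the 2HG producing partner of a matched IDH1 knockdown line; nearly all actives have a fitted effect of over 55% in size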
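Toxicity toward the 2HG-producing NT line was scored as %Activity, normalised to DMSO and no-cell wells, from CellTiter-Glo luminescence after 48 hours' treatment.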
SW480 rereplic: DNA re-replication induction in SW480 cells; Potency, µM (highest dose often 46.1 µM), actives largely listed as activators; 1.8% of 340,000 active; SW480 DNA re-replication, Hoechst DNA content imaging, 48 h; further: nearly all actives have a fitted effect of over 55% in size
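Image-based read-out: total Hoechst fluorescence of nuclei (405 nm excitation, 500-530 nm emission), with hits raising the fraction of high-intensity nuclei. SW480 colon cells incubated 48 hr with compounds at 37 C.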
KB-V1 cytotox: KB-V1 MDR subline cytotoxicity. KB-V1 MDR cells viability, CellTiter-Glo, 72 h. Potency, µM (highest dose often 46.1 µM), actives largely listed as cytotoxic. 3.4% of 400,000 active; further: nearly all actives have a fitted effect of over 60% in size
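Cytotoxicity toward P-gp-expressing KB-V1 cells was determined as loss of CellTiter-Glo luminescence after 72 h at 37 degrees C. Compounds were tested in quantitative HTS format across a concentration range, with curves fitted to normalized data.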
MCF10A rereplic: DNA re-replication induction in MCF 10a cells; MCF 10A DNA re-replication, Hoechst nuclear intensity, 48 h; Potency, µM (series often up to 46.1 µM), actives largely listed as activators; 2.9% of 350,000 active; further: nearly all actives have a fitted effect of over 50% in size
Of the large screens only hits and unclear results are named; the others gave an inactive call. Compounds with a hit are over-represented: about 8% of the library has one in this group of screens. The call rests on the fitted dose curve; in most records, active means well fitted curve in the direction sought with a large enough effect; inconclusive means small, poorly fitted or top-dose-only effect, or another doubt; inactive means no such curve, though single readings can be large; an effect the other way counts as inactive or inconclusive.

COc1ccccc1CNc1nc(NCc2ccccc2OC)c2sccc2n1	HT1080 IDH1KD tx 23.1µM, KB-3-1 cytotox inconclusive, HT1080-NT tox 20.6µM, KB-V1 cytotox inconclusive (no result: SW480 rereplic, MCF10A rereplic)
CCCCCNCc1ccc(Cl)cc1	none
COc1ccc(NC(=O)C2CCC(CNS(=O)(=O)c3cccs3)CC2)cc1 (stereo not given)	HT1080-NT tox inconclusive
O=C(NCCc1ccccc1)c1ccc(CSc2nc3cccnc3n2Cc2ccc(F)cc2)cc1	none (no result: HT1080 IDH1KD tx, HT1080-NT tox, SW480 rereplic, MCF10A rereplic)
Cc1ccc(S(=O)(=O)Oc2ccc(/C=C(/NC(=O)c3ccccc3)C(=O)NCC(=O)O)cc2)cc1	SW480 rereplic 6.51µM
COc1ccc(S(=O)(=O)c2c(SC)nn(CC(=O)Nc3ccc(C)c(Cl)c3)c2N)cc1	none (no result: HT1080 IDH1KD tx, HT1080-NT tox, SW480 rereplic, MCF10A rereplic)
Cc1ccc(C(=O)c2cc([N+](=O)[O-])ccc2N2CCOCC2)cc1C	HT1080 IDH1KD tx 1.84µM, KB-3-1 cytotox 16.4µM, HT1080-NT tox inconclusive, KB-V1 cytotox 3.66µM, MCF10A rereplic inconclusive (no result: SW480 rereplic)
O=S(=O)(c1cccs1)N1CCN(c2nc(-c3cccs3)nc3ccccc23)CC1	none (no result: KB-3-1 cytotox, SW480 rereplic, KB-V1 cytotox, MCF10A rereplic)
Cc1cc(NC(=O)C2CCN(S(=O)(=O)c3c(C)noc3C)CC2)ccc1Br	SW480 rereplic inconclusive, MCF10A rereplic 21µM
O=C(OCC(=O)N1CCc2ccccc21)c1c2c(nc3ccccc13)CCCCC2	KB-3-1 cytotox inconclusive, KB-V1 cytotox 4.61µM, MCF10A rereplic 10.3µM
Cc1ccc(-n2nc3cc(C)c(N)cc3n2)cc1	SW480 rereplic inconclusive, MCF10A rereplic 18µM
Cc1cc(C)cc(NC(=O)N2CCC(C(=O)c3ccc(F)cc3)CC2)c1	KB-V1 cytotox inconclusive
COc1ccc(NC(=O)CCN2C(=O)[C@@H]3[C@H](C2=O)[C@H]2C=C[C@@H]3C2)cc1	HT1080 IDH1KD tx inconclusive, HT1080-NT tox 18.4µM
O=C/C(=C\Nc1ccc(Cl)cn1)c1nc2ccccc2o1	MCF10A rereplic inconclusive
CCOC(=O)c1ccc(NC(=O)N2CCN(Cc3cccc(F)c3)CC2)cc1	HT1080 IDH1KD tx inconclusive, KB-V1 cytotox 18.4µM, MCF10A rereplic inconclusive
Cc1ccc(S(=O)(=O)N2CCCN(C)c3nc4ccccc4nc32)cc1	SW480 rereplic inconclusive, KB-V1 cytotox 16.4µM, MCF10A rereplic 23.1µM
Cc1sc2ncnc(NCc3cccs3)c2c1C	KB-3-1 cytotox inconclusive, KB-V1 cytotox 2.6µM
COc1ccc(NS(=O)(=O)c2cc3[nH]c(=O)c(=O)[nH]c3cc2C)cc1Cl	none (no result: HT1080 IDH1KD tx, HT1080-NT tox, SW480 rereplic, MCF10A rereplic)
O=[N+]([O-])c1cccc(/C=N/Nc2nccnc2Cl)c1	HT1080-NT tox inconclusive
CCOc1ccc(C(=O)Nc2ccc(N3CCN(C(C)=O)CC3)cc2)cc1[N+](=O)[O-]	KB-V1 cytotox inconclusive
Cc1cccc(CN2[C@@H](CC(C)C)COCCS2(=O)=O)c1	none
CCOc1c(Cl)cc(/C=N/NC(N)=S)cc1OC	KB-V1 cytotox 7.31µM
Cc1ccc2c(=O)cc(C(=O)Nc3ccc(S(=O)(=O)N4CCCCCC4)cc3)oc2c1	none (no result: HT1080 IDH1KD tx, HT1080-NT tox, SW480 rereplic, MCF10A rereplic)
CCOc1ccc(C(=O)OCCN(CC)CC)cc1	none
COc1cccc(CNC(=O)c2ccc(NS(=O)(=O)c3ccc4[nH]c(=O)[nH]c4c3)cc2)c1	none
CC(/C=C/c1ccccc1)=N/NC(=O)CNC(=O)c1ccc2c(c1)OCO2	MCF10A rereplic inconclusive

High-throughput results as filed in PubChem BioAssay.
